Legend:
[1] = molecular target: T1, Serine/threonine-protein kinase Nek9 (Homo sapiens) (UniProt Q8TD19); settings: at 1 µM;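 note: each value is a mean percent inhibition of NEK9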
T1 sequence (whole entry): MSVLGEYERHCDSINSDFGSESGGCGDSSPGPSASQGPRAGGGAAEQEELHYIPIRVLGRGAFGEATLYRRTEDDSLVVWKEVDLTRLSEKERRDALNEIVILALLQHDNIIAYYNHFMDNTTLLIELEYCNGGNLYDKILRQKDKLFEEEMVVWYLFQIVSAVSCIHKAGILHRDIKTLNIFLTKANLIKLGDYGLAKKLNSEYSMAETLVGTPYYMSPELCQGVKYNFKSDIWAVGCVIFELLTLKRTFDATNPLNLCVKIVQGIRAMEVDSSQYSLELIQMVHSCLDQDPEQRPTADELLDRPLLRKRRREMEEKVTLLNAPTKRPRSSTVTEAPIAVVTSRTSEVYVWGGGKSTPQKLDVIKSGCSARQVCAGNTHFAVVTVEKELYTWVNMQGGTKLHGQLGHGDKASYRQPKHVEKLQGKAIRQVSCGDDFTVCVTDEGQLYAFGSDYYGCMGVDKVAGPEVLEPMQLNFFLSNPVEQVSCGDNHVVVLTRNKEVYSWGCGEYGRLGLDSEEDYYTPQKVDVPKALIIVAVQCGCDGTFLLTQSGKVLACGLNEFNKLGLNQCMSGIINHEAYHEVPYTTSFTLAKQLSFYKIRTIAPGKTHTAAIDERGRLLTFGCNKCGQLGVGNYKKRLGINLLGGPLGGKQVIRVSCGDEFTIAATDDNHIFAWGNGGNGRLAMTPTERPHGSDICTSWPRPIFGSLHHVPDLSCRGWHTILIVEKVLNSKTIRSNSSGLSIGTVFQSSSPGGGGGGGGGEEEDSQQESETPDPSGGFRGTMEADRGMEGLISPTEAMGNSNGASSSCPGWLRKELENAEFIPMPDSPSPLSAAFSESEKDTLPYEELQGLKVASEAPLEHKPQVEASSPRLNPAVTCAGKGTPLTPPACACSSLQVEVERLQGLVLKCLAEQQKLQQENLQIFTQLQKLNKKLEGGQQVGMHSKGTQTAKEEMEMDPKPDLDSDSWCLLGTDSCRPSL

[2] = molecular target: Serine/threonine-protein kinase PLK1 (Homo sapiens) (UniProt P53350); settings: at 0.1 µM
[3] = molecular target: Serine/threonine-protein kinase PLK1 (Homo sapiens) (UniProt P53350); settings: at 1 µM
[4] = molecular target: T2, Dual specificity protein kinase TTK (Homo sapiens) (UniProt P33981); settings: at 0.1 µM
T2 sequence (whole entry): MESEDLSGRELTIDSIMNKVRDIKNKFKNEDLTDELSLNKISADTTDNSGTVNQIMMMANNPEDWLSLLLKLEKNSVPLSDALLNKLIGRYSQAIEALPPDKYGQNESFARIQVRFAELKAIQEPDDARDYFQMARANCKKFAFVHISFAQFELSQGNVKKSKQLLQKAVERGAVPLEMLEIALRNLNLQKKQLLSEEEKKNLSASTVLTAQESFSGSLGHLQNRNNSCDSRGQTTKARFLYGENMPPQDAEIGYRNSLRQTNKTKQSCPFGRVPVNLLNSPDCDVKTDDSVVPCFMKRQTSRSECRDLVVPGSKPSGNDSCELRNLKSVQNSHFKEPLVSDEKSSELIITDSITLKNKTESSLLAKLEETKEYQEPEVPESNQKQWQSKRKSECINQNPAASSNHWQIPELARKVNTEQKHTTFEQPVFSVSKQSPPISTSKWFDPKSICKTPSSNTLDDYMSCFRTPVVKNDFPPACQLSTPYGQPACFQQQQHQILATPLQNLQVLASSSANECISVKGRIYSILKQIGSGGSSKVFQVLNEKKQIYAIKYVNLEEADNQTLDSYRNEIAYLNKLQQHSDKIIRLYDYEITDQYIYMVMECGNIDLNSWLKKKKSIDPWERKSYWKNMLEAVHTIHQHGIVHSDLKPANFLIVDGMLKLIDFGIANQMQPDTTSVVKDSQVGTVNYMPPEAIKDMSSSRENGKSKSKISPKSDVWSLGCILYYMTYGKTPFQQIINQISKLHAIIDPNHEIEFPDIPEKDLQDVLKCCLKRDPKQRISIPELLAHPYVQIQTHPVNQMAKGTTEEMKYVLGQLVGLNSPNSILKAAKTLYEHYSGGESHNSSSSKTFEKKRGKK

[5] = test system: T3, Receptor-type tyrosine-protein kinase FLT3 (Homo sapiens), P36888 [D835Y]; settings: at 1 µM
T3 sequence (whole entry): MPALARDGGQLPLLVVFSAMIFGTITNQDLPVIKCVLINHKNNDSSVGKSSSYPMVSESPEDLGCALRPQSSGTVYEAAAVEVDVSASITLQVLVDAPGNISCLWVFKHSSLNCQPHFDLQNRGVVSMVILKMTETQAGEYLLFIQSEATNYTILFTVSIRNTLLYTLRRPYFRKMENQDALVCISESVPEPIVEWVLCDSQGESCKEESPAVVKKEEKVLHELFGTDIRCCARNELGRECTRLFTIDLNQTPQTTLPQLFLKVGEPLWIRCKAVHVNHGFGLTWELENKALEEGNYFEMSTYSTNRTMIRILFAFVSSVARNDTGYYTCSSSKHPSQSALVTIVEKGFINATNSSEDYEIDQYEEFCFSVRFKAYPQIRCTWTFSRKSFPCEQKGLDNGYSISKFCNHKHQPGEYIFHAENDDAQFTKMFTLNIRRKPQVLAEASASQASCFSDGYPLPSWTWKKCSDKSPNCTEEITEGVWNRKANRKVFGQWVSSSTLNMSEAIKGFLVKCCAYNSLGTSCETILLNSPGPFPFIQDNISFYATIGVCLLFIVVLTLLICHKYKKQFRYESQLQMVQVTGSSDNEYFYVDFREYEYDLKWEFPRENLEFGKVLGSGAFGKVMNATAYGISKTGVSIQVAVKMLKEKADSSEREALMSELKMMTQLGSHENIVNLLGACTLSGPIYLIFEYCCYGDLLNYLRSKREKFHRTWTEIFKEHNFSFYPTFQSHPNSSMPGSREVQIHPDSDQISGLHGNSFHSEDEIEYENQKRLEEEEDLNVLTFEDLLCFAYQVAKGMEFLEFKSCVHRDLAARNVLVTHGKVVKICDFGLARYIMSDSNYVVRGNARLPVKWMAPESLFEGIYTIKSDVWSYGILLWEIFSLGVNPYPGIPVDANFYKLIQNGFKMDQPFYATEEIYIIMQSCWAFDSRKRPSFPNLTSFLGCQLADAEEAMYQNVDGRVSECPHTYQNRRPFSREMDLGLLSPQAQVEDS

[6] = molecular target: Vascular endothelial growth factor receptor 3 (Homo sapiens) (UniProt P35916); settings: at 0.1 µM
[7] = molecular target: Vascular endothelial growth factor receptor 3 (Homo sapiens) (UniProt P35916); settings: at 1 µM
[8] = molecular target: Macrophage colony-stimulating factor 1 receptor (Homo sapiens) (UniProt P07333); settings: at 0.1 µM
[9] = molecular target: Macrophage colony-stimulating factor 1 receptor (Homo sapiens) (UniProt P07333); settings: at 1 µM
[10] = molecular target: Tyrosine-protein kinase Fyn (Homo sapiens) (UniProt P06241); settings: at 0.1 µM
Tyrosine-protein kinase Fyn (Homo sapiens), sequence (P06241 2-537 limits assumed): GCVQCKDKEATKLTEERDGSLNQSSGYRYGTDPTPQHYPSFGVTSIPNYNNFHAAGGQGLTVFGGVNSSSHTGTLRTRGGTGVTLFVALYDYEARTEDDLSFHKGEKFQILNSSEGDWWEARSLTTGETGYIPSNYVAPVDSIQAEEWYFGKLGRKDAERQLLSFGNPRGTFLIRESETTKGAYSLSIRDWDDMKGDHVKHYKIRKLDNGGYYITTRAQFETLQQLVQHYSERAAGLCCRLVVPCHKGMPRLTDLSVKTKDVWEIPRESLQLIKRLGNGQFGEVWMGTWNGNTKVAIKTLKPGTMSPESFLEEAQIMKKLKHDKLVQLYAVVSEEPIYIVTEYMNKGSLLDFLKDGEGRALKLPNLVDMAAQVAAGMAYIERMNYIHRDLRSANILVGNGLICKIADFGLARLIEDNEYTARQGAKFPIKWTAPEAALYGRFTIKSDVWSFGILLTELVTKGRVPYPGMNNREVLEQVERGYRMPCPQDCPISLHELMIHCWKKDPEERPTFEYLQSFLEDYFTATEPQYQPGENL

Vascular endothelial growth factor receptor 3 (Homo sapiens), sequence (P35916 whole entry): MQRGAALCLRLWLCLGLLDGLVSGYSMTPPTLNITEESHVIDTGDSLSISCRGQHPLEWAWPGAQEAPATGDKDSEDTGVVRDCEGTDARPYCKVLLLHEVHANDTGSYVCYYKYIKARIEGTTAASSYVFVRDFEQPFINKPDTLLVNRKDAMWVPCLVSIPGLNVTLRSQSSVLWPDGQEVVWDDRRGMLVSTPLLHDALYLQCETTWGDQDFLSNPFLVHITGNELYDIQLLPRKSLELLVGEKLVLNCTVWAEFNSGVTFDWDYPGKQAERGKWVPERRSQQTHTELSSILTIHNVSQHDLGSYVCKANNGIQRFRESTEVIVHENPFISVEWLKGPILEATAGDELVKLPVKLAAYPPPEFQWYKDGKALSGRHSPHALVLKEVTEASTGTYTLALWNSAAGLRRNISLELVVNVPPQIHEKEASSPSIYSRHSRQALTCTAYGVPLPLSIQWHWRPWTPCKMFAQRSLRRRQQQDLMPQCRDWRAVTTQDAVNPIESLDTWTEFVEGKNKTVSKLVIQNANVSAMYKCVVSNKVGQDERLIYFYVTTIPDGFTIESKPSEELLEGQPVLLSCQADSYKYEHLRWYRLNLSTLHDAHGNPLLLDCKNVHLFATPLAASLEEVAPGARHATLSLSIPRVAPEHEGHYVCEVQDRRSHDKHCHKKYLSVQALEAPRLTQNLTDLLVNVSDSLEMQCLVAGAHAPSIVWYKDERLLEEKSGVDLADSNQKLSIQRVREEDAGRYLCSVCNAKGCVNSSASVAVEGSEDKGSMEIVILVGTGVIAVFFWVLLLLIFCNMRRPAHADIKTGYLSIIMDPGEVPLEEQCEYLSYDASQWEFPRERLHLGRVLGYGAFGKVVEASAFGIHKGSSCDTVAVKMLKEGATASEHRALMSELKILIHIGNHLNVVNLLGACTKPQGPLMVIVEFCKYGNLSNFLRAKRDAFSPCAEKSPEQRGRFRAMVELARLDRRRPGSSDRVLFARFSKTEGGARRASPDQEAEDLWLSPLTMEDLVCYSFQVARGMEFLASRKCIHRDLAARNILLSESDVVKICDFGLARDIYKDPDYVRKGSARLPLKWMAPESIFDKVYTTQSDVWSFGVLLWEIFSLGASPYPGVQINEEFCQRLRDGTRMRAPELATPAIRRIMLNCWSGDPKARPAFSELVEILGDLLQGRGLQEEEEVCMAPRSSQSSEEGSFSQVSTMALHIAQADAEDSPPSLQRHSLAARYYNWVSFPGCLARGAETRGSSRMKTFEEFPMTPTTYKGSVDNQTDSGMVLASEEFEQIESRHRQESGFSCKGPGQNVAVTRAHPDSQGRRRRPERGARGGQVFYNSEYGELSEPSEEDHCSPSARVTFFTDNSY
Serine/threonine-protein kinase PLK1 (Homo sapiens), sequence (P53350 whole entry): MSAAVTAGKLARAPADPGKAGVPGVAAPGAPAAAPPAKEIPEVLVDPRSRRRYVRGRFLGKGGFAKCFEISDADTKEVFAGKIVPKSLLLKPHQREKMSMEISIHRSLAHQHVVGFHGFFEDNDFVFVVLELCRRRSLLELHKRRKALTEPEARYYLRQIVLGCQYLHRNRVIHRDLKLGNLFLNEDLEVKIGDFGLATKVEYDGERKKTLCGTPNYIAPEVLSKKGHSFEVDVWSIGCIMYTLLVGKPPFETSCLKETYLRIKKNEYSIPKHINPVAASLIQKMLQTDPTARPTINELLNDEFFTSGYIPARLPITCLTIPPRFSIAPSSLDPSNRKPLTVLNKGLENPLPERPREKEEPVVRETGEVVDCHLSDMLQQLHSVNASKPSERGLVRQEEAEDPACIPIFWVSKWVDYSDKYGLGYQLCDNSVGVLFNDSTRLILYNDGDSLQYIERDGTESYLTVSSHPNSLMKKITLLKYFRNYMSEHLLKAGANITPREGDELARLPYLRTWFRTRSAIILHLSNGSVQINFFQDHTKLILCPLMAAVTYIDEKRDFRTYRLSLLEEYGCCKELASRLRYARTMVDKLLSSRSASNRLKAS
Macrophage colony-stimulating factor 1 receptor (Homo sapiens), sequence (P07333 whole entry): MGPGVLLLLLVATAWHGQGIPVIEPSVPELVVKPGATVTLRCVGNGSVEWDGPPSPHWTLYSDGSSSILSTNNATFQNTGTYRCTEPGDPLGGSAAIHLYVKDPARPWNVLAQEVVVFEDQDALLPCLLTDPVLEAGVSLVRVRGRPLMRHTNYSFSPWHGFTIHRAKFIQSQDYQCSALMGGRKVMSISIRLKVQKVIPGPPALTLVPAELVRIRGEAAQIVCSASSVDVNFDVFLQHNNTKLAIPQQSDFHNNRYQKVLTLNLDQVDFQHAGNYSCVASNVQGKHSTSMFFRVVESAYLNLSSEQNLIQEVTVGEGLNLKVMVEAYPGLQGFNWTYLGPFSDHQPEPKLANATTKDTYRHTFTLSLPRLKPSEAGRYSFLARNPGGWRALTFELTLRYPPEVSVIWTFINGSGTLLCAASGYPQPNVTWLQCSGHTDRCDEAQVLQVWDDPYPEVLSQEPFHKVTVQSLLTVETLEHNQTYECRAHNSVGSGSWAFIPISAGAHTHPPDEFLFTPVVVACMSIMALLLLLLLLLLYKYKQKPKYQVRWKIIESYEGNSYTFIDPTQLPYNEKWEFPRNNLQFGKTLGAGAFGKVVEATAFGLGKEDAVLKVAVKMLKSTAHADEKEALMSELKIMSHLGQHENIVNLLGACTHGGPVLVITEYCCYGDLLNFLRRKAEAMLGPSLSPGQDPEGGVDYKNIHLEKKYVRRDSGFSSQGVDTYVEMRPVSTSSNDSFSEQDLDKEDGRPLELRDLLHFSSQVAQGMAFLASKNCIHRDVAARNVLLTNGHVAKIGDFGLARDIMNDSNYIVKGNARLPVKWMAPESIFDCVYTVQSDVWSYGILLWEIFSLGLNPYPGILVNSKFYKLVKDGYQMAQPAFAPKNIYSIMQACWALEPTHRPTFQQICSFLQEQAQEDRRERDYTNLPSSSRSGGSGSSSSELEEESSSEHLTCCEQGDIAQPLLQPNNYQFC

Row | Structure (SMILES) | inhibition [1] [%] | inhibition [2] [%] | inhibition [3] [%] | inhibition [4] [%] | inhibition [5] [%] | inhibition [6] [%] | inhibition [7] [%] | inhibition [8] [%] | inhibition [9] [%] | inhibition [10] [%]
1 | CCCN1CCC(Oc2cc(Nc3nc(Nc4cccc(F)c4C(N)=O)c4cc[nH]c4n3)c(OC)cc2Cl)CC1 | -2.13 | 8.91 | 47.5 | 3.35 | -3.06 | 12.3 | 14.6 | -0.53 | 3.9 | 1.38
2 | CC(=O)Nc1cccc(C#Cc2cncnc2Nc2ccc(OCc3cccc(F)c3)c(Cl)c2)n1 | 2.5 | -3.77 | -3.29 | -1.68 | 2.36 | -1.2 | -2.96 | 0.5 | -0.39 | 1.08
3 | Cc1cc(O)cc(C)c1/C=C/c1cncc(-c2nn[nH]n2)c1 | 8.64 | 3.41 | 4.38 | 7.11 | -0.25 | -9.76 | – | 8.02 | 36.1 | 3.99
4 | COc1cc2ncn(-c3cc(OCc4ccccc4C(F)(F)F)c(C(N)=O)s3)c2cc1OC | 58.7 | 93.4 | 96.3 | 7.82 | 14.5 | 6.89 | 53.1 | – | – | -0.99
5 | Nc1ncnc2occ(-c3ccc(NC(=O)Nc4cc(C(F)(F)F)cc(C(F)(F)F)c4)cc3)c12 | -1.98 | 2.75 | 1.86 | 1.59 | 33.2 | 9.31 | 56.5 | 51.2 | 95.3 | 0.55
6 | NS(=O)(=O)c1ccc(N/N=C2\C(=O)Nc3ccc(C(=O)NCCc4c[nH]cn4)cc32)cc1 | 10.4 | 5.66 | 10.8 | 37.9 | 48 | 6.93 | 26.4 | – | 15.4 | 3.46
7 | CC1=C(C(=O)Nc2ccc3[nH]ncc3c2)C(c2ccc(F)cc2)NC(=O)N1 (configuration not stated) | 3.09 | 2.01 | 1.91 | 3.79 | -1.48 | 18.2 | 15.4 | 1.12 | 0.9 | 1.72
8 | Fc1cccc(COc2ccc(Nc3ncnc4cc(-c5ccc[nH]5)sc34)cc2Cl)c1 | 9.08 | 3.81 | 3.54 | 9.76 | 1.35 | – | – | 0.63 | 8.96 | -2.98
9 | CCn1c(-c2nonc2N)nc2cncc(C(=O)N3CC[C@H](N)C3)c21 | 19.1 | 4.34 | 8.01 | 16 | -5.46 | 5.85 | 7.41 | 1.27 | 3.01 | 3.5
10 | COc1cc2ncn(-c3cc(OCc4ccccc4Cl)c(C(N)=O)s3)c2cc1OC | 55.5 | 93.8 | 96.3 | 2.78 | 9.43 | 11.9 | 54.8 | 1.91 | 23.7 | 2.79
11 | c1cnn2ncc(-c3ccnc(Nc4ccc5c(c4)OCCO5)n3)c2c1 | 49.9 | 8.35 | 29.4 | 11.9 | 36.1 | 8.6 | 21.8 | 44.5 | 85.7 | 1.57
12 | [O-][S+]1CCN(Cc2ccc(-c3ccc4ncnc(Nc5ccc(OCc6ccccc6)c(F)c5)c4c3)o2)CC1 | 4.38 | 2.17 | 1.22 | 5.89 | 1.92 | -0.55 | 0.47 | 0.26 | 3.3 | 0.67
13 | COc1cc(C=NNc2ncnc3c2cnn3-c2ccccc2)ccc1O | 1.08 | 2.41 | 3.03 | 3.02 | 56.8 | 5.09 | 24.4 | 7.04 | 26.8 | 11
14 | Cc1nn(C)c2cc(N(C)c3ccnc(Nc4cccc(S(N)(=O)=O)c4)n3)ccc12 | 13.1 | 2.85 | 3.39 | 13 | 11.9 | 15.6 | 62.9 | 75.5 | 93.9 | 4.56
15 | N#Cc1c(NC(=O)c2cccc3ccccc23)sc2c1CCCC2 | 4.88 | 3.77 | 9.99 | 11.9 | -2.86 | 0.07 | -3.88 | 0.85 | 1.31 | 2.07
16 | Nc1nc(-c2ccc3c(c2)C(=Cc2cc(Br)c(O)c(Br)c2)C(=O)N3)cs1 | 8.59 | 0.43 | 3.62 | 2.39 | 3.47 | 4.68 | 6.47 | -1.81 | 2.56 | -0.03
17 | COc1ccc(COc2ccc(Cc3cnc(N)nc3N)cc2OC)cc1 | -4.1 | 0.21 | 3.71 | -2.66 | -1.91 | -2.95 | -0.86 | – | – | 0.22
